From ChEMBL document CHEMBL3988442, “University of Dundee, Small-Polar-MMV Screening Library” (2021) come the findings set out here.

Among all 69,000 compounds or so, about 1,000 (1.4%) showed an effect of 50% or more. The full list was thinned out, with strong results kept by preference.

In the test the test system is Leishmania donovani. The test can be described thus: Leishmania intramacrophage assay. Further details: scale not given: in the data most compounds retested in dose-response had high values. It counts as functional, organism-based.

Regarding `Cc1ccc(O)c(CNc2cccc(CN3CCSCC3)c2)n1`, under “30.3 µM, […]”, the “Percent Effect” value stood at 6.923%.

As for `Cc1nc(CN2C(=O)CCC23CCN(Cc2cccn2C)CC3)cs1.O=C(O)C(F)(F)F.O=C(O)C(F)(F)F`, the “Percent Effect” value (30.3 µM, […]) stood at 2.496%.

As for `N#CCCN(CC1CCOC1)Cn1ccc(-c2ccccc2)n1` (stereo unspecified), the “Percent Effect” value (30.3 µM, […]) is listed as 16.63%.

As for `COc1ccncc1NC(=O)c1[nH]nc(C(C)C)c1Br`, the “Percent Effect” value (30.3 µM, […]) is reported as 16.78%.

In the case of `CC(C)c1n[nH]c(C(=O)NC(C)c2ccncc2)c1Br` (stereo unspecified), the “Percent Effect” value (30 µM) came out at 13.54%.

Regarding `CC(C)c1n[nH]c(C(=O)Nc2ccncc2)c1Br`, under “30 µM, 30.03 µM”, the “Percent Effect” value was found to be 62.71%.

As to `OC1COCCN(Cc2cc(-c3ccccc3OC(F)(F)F)no2)C1` (stereo unspecified), for the setting “30.3 µM, […]”, the “Percent Effect” value is on record as -21.47%.

On to `N[C@@H]1CCN(Cc2cc(-c3ccccc3OC(F)(F)F)no2)C[C@H]1O`, for which the “Percent Effect” value (30.3 µM, […]) is 12.53%.

As to `NC1CCCCN(Cc2cc(-c3ccccc3OC(F)(F)F)no2)C1` (stereo unspecified), the “Percent Effect” value (30.3 µM, […]) was 99.07%.

In the case of `COc1ccc(C)cc1CN1CCC(c2cc3ncccc3cn2)CC1.Cl`, the “Percent Effect” value (30.3 µM, […]) was determined as 41.3%.

Take `CS(=O)(=O)N1CCC(C(=O)Nc2nnc(C(F)(F)F)[nH]2)CC1`: for the setting “30.3 µM, […]”, the “Percent Effect” value stood at 1.048%.

With `COC[C@@H]1CCCN1C(=O)c1cc(-c2ccc(OC)cc2)n[nH]1`, the “Percent Effect” value (30.3 µM, […]) came to 15.18%.

For `CN1CCC(N(Cc2ccco2)S(=O)(=O)c2ccc(Cl)cc2)CC1`, the “Percent Effect” value (30.3 µM, […]) is listed as 24.1%.

In the case of `O=c1cc(CN(Cc2ccco2)C2CC2)nc2ccc(Br)cn12`, the “Percent Effect” value (30.3 µM, […]) was found to be 12.01%.

With `Cc1nnc(CN(C)S(=O)(=O)c2ccc(Br)cc2Cl)n1C`, under “30.3 µM, […]”, the “Percent Effect” value is reported as 25.06%.

`CN(Cc1nnc2n1CCC2)S(=O)(=O)c1cc(Br)ccc1Br`: the “Percent Effect” value (30.3 µM, […]) is on record as 22.5%.

With `CN1CCC(N(Cc2ccco2)S(=O)(=O)c2cc(Br)ccc2Br)CC1`, the “Percent Effect” value (30.3 µM, […]) was 95.6%.

Take `CN1CCC(N(Cc2ccco2)S(=O)(=O)c2ccc(Br)cc2Cl)CC1`: for the setting “30.3 µM, […]”, the “Percent Effect” value was 87.02%.

With `Cc1ccc(NCCCNC(=O)C2CCCN(Cc3ccco3)C2)nc1` (stereo unspecified), the “Percent Effect” value (30.3 µM, […]) is given as -17.24%.

Consider `Cc1nc(CN(C)c2nccc(C(F)(F)F)n2)cs1`, for which the “Percent Effect” value (30.3 µM, […]) worked out at 5.886%.

Consider `Cc1cnn(CCNc2nc(C)cc(N(C)C)n2)c1`, for which, for the setting “30.3 µM, […]”, the “Percent Effect” value is reported as -24.91%.

In the case of `CC(C)c1ccc(/C=C/CC(=O)NC2CCN(C(N)=O)C2)cc1` (stereo unspecified), the “Percent Effect” value (30.3 µM, […]) was 6.492%.

Consider `CC(C)c1ccc(/C=C/CC(=O)NC2CCN(C(N)=O)CC2)cc1`, for which, under “30.3 µM, […]”, the “Percent Effect” value is recorded as -5.908%.

With `COCCN1CCC(NC(=O)C/C=C/c2ccc(C(C)C)cc2)CC1`, the “Percent Effect” value (30.3 µM, […]) is reported as 51.69%.

For `O=C(CC1CC1)N1CCN(Cc2ccncc2)c2ncccc2C1.O=C(O)C(F)(F)F.O=C(O)C(F)(F)F`, where the note is “30.3 µM, […]”, the “Percent Effect” value is listed as -1.398%.

Regarding `CCc1cc(C(=O)N2CCC3(CCCN(CC4CC4)C3=O)C2)cs1` (stereo unspecified), the “Percent Effect” value (30.3 µM, […]) was determined as 12.28%.

As for `O=C1NCCCc2c1oc1ccc(O)c(CN3CCOCC3)c21`, the “Percent Effect” value (30.3 µM, […]) is 56.93%.

Regarding `Oc1ccc2oc3c(c2c1CN1CCOCC1)CCCC3`, under “30.3 µM, […]”, the “Percent Effect” value is 27.1%.

As for `NC(=O)C1CN(Cc2c(O)ccc3oc4c(c23)CCCC4)CCO1` (stereo unspecified), the “Percent Effect” value (30.3 µM, […]) was determined as 24.24%.

As for `Cc1nc(CNCC2CN(C)CCO2)cs1` (stereo unspecified), the “Percent Effect” value (30 µM, 30.03 µM) was 33.12%.

With `CN1CCOC(CNCc2csc(C3CCCC3)n2)C1` (stereo unspecified), the “Percent Effect” value (30 µM) is 13.96%.

In the case of `CN1CCOC(CNCc2csc(C3CCCCC3)n2)C1` (stereo unspecified), where the note is “30 µM”, the “Percent Effect” value came out at 56.43%.

As to `COc1ccc(CN2C[C@@H]3CC[C@H](C2)N(Cc2snnc2C)C3)cc1`, the “Percent Effect” value (30.3 µM, […]) is on record as -20.42%.

As to `NS(=O)(=O)NCC1(c2ccccc2Br)CC1`, the “Percent Effect” value (30.3 µM, […]) came out at 94.29%.

Take `CS(=O)(=O)NCC1(c2ccccc2Br)CC1`: the “Percent Effect” value (30.3 µM, […]) was -0.01271%.

On to `CN(C)S(=O)(=O)NCC1(c2ccccc2Br)CC1`, for which the “Percent Effect” value (30.3 µM, […]) is given as -4.461%.

Consider `CC(C)(O)c1cc(CC2(NCc3ccccc3Cl)COC2)no1`, for which, for the setting “30.3 µM, […]”, the “Percent Effect” value was determined as 25.25%.

Regarding `Cc1ccc(C(C)NCc2cn(CCC(N)=O)c3ccccc23)cc1C` (stereo unspecified), the “Percent Effect” value (30.3 µM, […]) is listed as 88.97%.

Regarding `CC(NCc1cn(CCC(N)=O)c2ccccc12)c1nncn1C` (stereo unspecified), the “Percent Effect” value (30.3 µM, […]) is given as -7.777%.

On to `CC(C)n1cnnc1CCNCc1cn(CCC(N)=O)c2ccccc12`, for which, for the setting “30.3 µM, […]”, the “Percent Effect” value came out at 32.43%.

With `O=C(Cn1c(=O)nc2n1C(=O)N(c1ccccc1)C2)NC1CCCCC1`, the “Percent Effect” value (30.3 µM, […]) is on record as -29.26%.

With `COc1ccccc1CN1C(=O)O[C@@H]2CN(Cc3cccc(C)n3)C[C@@H]21`, the “Percent Effect” value (30.3 µM, […]) is -18.87%.

In the case of `CC(C)c1nnc2n1CC(CNCc1nc3ccccc3s1)CC2` (stereo unspecified), the “Percent Effect” value (30.3 µM, […]) is on record as -6.919%.

Turning to `O=C(Nc1c(N2CCCC2)cccc1N1CCCC1)c1cnccn1`, the “Percent Effect” value (30.3 µM, […]) is 2.563%.

In the case of `O=C(Nc1c(N2CCCC2)cccc1N1CCCC1)c1ccccn1`, the “Percent Effect” value (30.3 µM, […]) was 56.83%.

Turning to `O=C(Nc1c(N2CCCC2)cccc1N1CCCC1)c1cnsn1`, the “Percent Effect” value (30.3 µM, […]) is recorded as -91.54%.

Consider `N#Cc1ccccc1CN1C[C@@H]2CC[C@H](C1)N(CC1CC1)C2=O`, for which the “Percent Effect” value (30 µM, 30.03 µM) was determined as 6.562%.

For `COc1ccc(CNC(=O)CCc2c(C)noc2C)cc1F`, under “30.3 µM, […]”, the “Percent Effect” value was 14.24%.

`c1ccc(Cc2nc(CNC3CCC4(CCNCC4)CC3)no2)cc1`: the “Percent Effect” value (30.3 µM, […]) was -22.96%.

For `CCOC(=O)N1CCN(C(=O)C2CC(=O)N(c3ccccc3Br)C2)CC1` (stereo unspecified), under “30.3 µM, […]”, the “Percent Effect” value is listed as 15.14%.

As to `Cc1c(Cl)cccc1NCc1nc2n(n1)CCCCC2`, the “Percent Effect” value (30.3 µM, […]) amounted to 55.49%.
